Test results from PubChem BioAssay AID1159580 (chemical genetic matrix, 2015).
Where “and” joins values, the source holds several entries; their conditions need not be identical. Identical values can stand only once. Among all 5,500 compounds or so, about 2,000 (36%) were called active. Roughly 18% stayed inconclusive and do not appear here. No stated cut-off is given here; in the data, active means normalized growth mostly below about 0.91 (no sharp cut-off); inconclusive means no clear call, values can overlap the other calls; inactive means mostly above about 0.92. The list shows a part of the results.

Assay: chemical genetic growth profiling, strain panel (AID 1159580);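 further: tested at 20 µM; growth read once vehicle control cultures reached saturation at 30 °C; 1 = growth at the plate median or of vehicle wells; lower values mean less growth of the strain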
Settings: growth OD
[1] = S. cerevisiae deletion strains, locus YAL013W, strain DEP1, active compounds read low
[2] = S. cerevisiae deletion strains, locus YBR229C, strain ROT2, active compounds read low
[3] = S. cerevisiae deletion strains, locus YDL101C, strain DUN1, active compounds read low
[4] = S. cerevisiae deletion strains, locus YDL134C, strain PPH21, active compounds read low
[5] = S. cerevisiae deletion strains, locus YDR150W, strain NUM1, active compounds read low
[6] = S. cerevisiae deletion strains, locus YEL061C, strain CIN8, active compounds read low
[7] = S. cerevisiae deletion strains, locus YGR078C, strain PAC10, active compounds read low
[8] = S. cerevisiae deletion strains, locus YGR229C, strain SMI1, active compounds read low
[9] = S. cerevisiae deletion strains, locus YHR030C, strain SLT2, active compounds read low
[10] = S. cerevisiae deletion strains, locus YJR043C, strain POL32, active compounds read low
[11] = S. cerevisiae deletion strains, locus YJR075W, strain HOC1, active compounds read low
[12] = S. cerevisiae deletion strains, locus YKL190W, strain CNB1, active compounds read low
[13] = S. cerevisiae deletion strains, locus YLR039C, strain RIC1, active compounds read low
[14] = S. cerevisiae deletion strains, locus YLR262C, strain YPT6, active compounds read low
[15] = S. cerevisiae deletion strains, locus YMR263W, strain SAP30, active compounds read low
[16] = S. cerevisiae deletion strains, locus YNL153C, strain GIM3, active compounds read low
[17] = S. cerevisiae deletion strains, locus YNL322C, strain KRE1, active compounds read low
[18] = S. cerevisiae deletion strains, locus YOL006C, strain TOP1, active compounds read low
[19] = S. cerevisiae deletion strains, locus YPL055C, strain LGE1, active compounds read low
[20] = S. cerevisiae deletion strains, locus YPL241C, strain CIN2, active compounds read low

Measured: normalized growth

CC(=O)N[C@@H]1[C@@H](C(O)[C@H](O)CO)O[C@](O)(C(=O)O)C[C@@H]1O (some centres not stated)
inactive: [1] 1.01 | S. cerevisiae deletion strains, locus YBR021W, strain FUR4, active compounds read low 1.02 | [2] 1 | S. cerevisiae deletion strains, locus YCL029C, strain bik1, active compounds read low 0.997 | S. cerevisiae deletion strains, locus YDL035C, strain GPR1, active compounds read low 1.01 | S. cerevisiae deletion strains, locus YDL074C, strain BRE1, active compounds read low 1.04 | [3] 1.03 | [4] 1 | S. cerevisiae deletion strains, locus YDL185W, strain tfp1, active compounds read low 1.02 | S. cerevisiae deletion strains, locus YDL192W, strain arf1, active compounds read low 0.999 | S. cerevisiae deletion strains, locus YDR101C, strain arx1, active compounds read low 1 | [5] 1 | S. cerevisiae deletion strains, locus YDR162C, strain NBP2, active compounds read low 1.02 | S. cerevisiae deletion strains, locus YDR318W, strain mcm21, active compounds read low 1.01 | S. cerevisiae deletion strains, locus YDR388W, active compounds read low 1.01 | S. cerevisiae deletion strains, locus YDR502C, strain sam2, active compounds read low 0.998 | [6] 1 | S. cerevisiae deletion strains, locus YER110C, active compounds read low 1 | S. cerevisiae deletion strains, locus YER155C, strain BEM2, active compounds read low 1 | S. cerevisiae deletion strains, locus YER167W, strain BCK2, active compounds read low 1 | S. cerevisiae deletion strains, locus YGL078C, strain dbp3, active compounds read low 0.982 | S. cerevisiae deletion strains, locus YGL086W, strain mad1, active compounds read low 1 | S. cerevisiae deletion strains, locus YGL248W, strain PDE1, active compounds read low 1.01 | [7] 1.03 | S. cerevisiae deletion strains, locus YGR135W, strain pre9, active compounds read low 1.01 | [8] 1.02 | S. cerevisiae deletion strains, locus YGR252W, strain gcn5, active compounds read low 0.958 | [9] 0.998 and 1.01 | S. cerevisiae deletion strains, locus YHR079C, strain IRE1 (second series), active compounds read low 1.01 | S. cerevisiae deletion strains, locus YHR079C, strain IRE1, active compounds read low 1 | S. cerevisiae deletion strains, locus YHR094C, strain hxt1, active compounds read low 1.01 | S. cerevisiae deletion strains, locus YHR129C, strain ARP1, active compounds read low 1.02 | S. cerevisiae deletion strains, locus YHR200W, strain rpn10, active compounds read low 1.01 | S. cerevisiae deletion strains, locus YIL066C, strain RNR3, active compounds read low 1.02 | S. cerevisiae deletion strains, locus YIL073C, strain SPO22, active compounds read low 1.02 | S. cerevisiae deletion strains, locus YIL125W, strain kgd1, active compounds read low 0.993 | S. cerevisiae deletion strains, locus YIR030C, strain dcg1, active compounds read low 0.999 | S. cerevisiae deletion strains, locus YJL095W, strain BCK1, active compounds read low 1.06 and 0.995 | S. cerevisiae deletion strains, locus YJL134W, strain LCB3, active compounds read low 1.01 | S. cerevisiae deletion strains, locus YJL168C, strain set2, active compounds read low 1.01 | S. cerevisiae deletion strains, locus YJL187C, strain SWE1 (second series), active compounds read low 1.04 | [10] 1.04 | S. cerevisiae deletion strains, locus YJR066W, strain TOR1, active compounds read low 0.916 | [11] 1.02 | S. cerevisiae deletion strains, locus YKL009W, strain mrt4, active compounds read low 1.02 | S. cerevisiae deletion strains, locus YKL068W, active compounds read low 0.998 | S. cerevisiae deletion strains, locus YKL085W, strain MDH1 (second series), active compounds read low 1 | S. cerevisiae deletion strains, locus YKL085W, strain MDH1, active compounds read low 1 | [12] 1.01 | S. cerevisiae deletion strains, locus YKR001C, strain vps1, active compounds read low 1.01 | [13] 1.02 | S. cerevisiae deletion strains, locus YLR058C, strain SHM2, active compounds read low 1.01 | S. cerevisiae deletion strains, locus YLR102C, strain apc9, active compounds read low 1.01 | S. cerevisiae deletion strains, locus YLR113W, strain HOG1, active compounds read low 1.05 | [14] 1.03 | S. cerevisiae deletion strains, locus YLR268W, strain sec22, active compounds read low 1.07 | S. cerevisiae deletion strains, locus YLR330W, strain CHS5, active compounds read low 1 | S. cerevisiae deletion strains, locus YLR342W, strain FKS1 (second series), active compounds read low 1.02 | S. cerevisiae deletion strains, locus YLR371W, strain rom2, active compounds read low 1.01 | S. cerevisiae deletion strains, locus YLR418C, strain cdc73, active compounds read low 1.01 | S. cerevisiae deletion strains, locus YML016C, strain PPZ1, active compounds read low 1.01 | S. cerevisiae deletion strains, locus YML032C, strain rad52, active compounds read low 1.05 | S. cerevisiae deletion strains, locus YML124C, strain tub3, active compounds read low 0.997 | S. cerevisiae deletion strains, locus YMR078C, strain ctf18, active compounds read low 1.01 | S. cerevisiae deletion strains, locus YMR223W, strain ubp8, active compounds read low 0.975 | [15] 1.02 | S. cerevisiae deletion strains, locus YMR307W, strain GAS1, active compounds read low 1.01 | S. cerevisiae deletion strains, locus YNL067W, strain RPL9B, active compounds read low 1.05 | S. cerevisiae deletion strains, locus YNL128W, strain TEP1, active compounds read low 1.03 | [16] 1.04 | S. cerevisiae deletion strains, locus YNL183C, strain NPR1, active compounds read low 0.913 | S. cerevisiae deletion strains, locus YNL233W, strain BNI4, active compounds read low 1.03 | S. cerevisiae deletion strains, locus YNL250W, strain rad50, active compounds read low 0.999 | S. cerevisiae deletion strains, locus YNL271C, strain bni1, active compounds read low 1.01 | S. cerevisiae deletion strains, locus YNL298W, strain CLA4, active compounds read low 0.994 | S. cerevisiae deletion strains, locus YNL307C, strain MCK1, active compounds read low 1 | [17] 1 | S. cerevisiae deletion strains, locus YNR052C, strain pop2, active compounds read low 1.01 | [18] 1.15 | S. cerevisiae deletion strains, locus YOL012C, strain htz1 1.02 | S. cerevisiae deletion strains, locus YOL147C, strain pex11, active compounds read low 1 | S. cerevisiae deletion strains, locus YOR061W, strain CKA2, active compounds read low 1.01 | S. cerevisiae deletion strains, locus YOR069W, strain VPS5, active compounds read low 1.01 | S. cerevisiae deletion strains, locus YOR136W, strain idh2, active compounds read low 0.986 | S. cerevisiae deletion strains, locus YOR144C, strain elg1, active compounds read low 0.994 | S. cerevisiae deletion strains, locus YOR184W, strain ser1, active compounds read low 0.994 | S. cerevisiae deletion strains, locus YOR231W, strain MKK1, active compounds read low 0.996 | S. cerevisiae deletion strains, locus YOR316C, strain cot1, active compounds read low 1.01 | [19] 1.02 | [20] 1.01 | S. cerevisiae deletion strains, locus YPL256C, strain CLN2, active compounds read low 0.99 | S. cerevisiae deletion strains, locus YPR119W, strain clb2, active compounds read low 1 | S. cerevisiae deletion strains, locus YPR141C, strain kar3, active compounds read low 0.999 | S. cerevisiae deletion strains, locus YPR163C, strain tif3, active compounds read low 1.01 | S. cerevisiae deletion strains, locus YPR167C, strain met16, active compounds read low 1 | S. cerevisiae deletion strains, strain wtn01, active compounds read low 1.01 | S. cerevisiae strains, strain wild type, active compounds read low 1.01

S=C(NCCCn1ccnc1)Nc1cc(Cl)ccc1Cl
active: [4] 0.868
inactive: [1] 1.02 | [2] 0.987 | S. cerevisiae deletion strains, locus YCL061C, strain MRC1, active compounds read low 0.979 | [3] 0.963 | [5] 1.01 | [6] 1.02 | [7] 0.982 | [8] 0.994 | [9] 0.745 | S. cerevisiae deletion strains, locus YHR087W, strain rtc3, active compounds read low 1.04 | S. cerevisiae deletion strains, locus YJL187C, strain SWE1, active compounds read low 1.01 | [10] 1 | [11] 0.979 | [12] 0.994 | [13] 0.973 | S. cerevisiae deletion strains, locus YLR058C, strain SHM2 (second series), active compounds read low 1.02 | S. cerevisiae deletion strains, locus YLR085C, strain ARP6, active compounds read low 0.839 | [14] 1.05 | S. cerevisiae deletion strains, locus YML094W, strain GIM5, active compounds read low 1.01 | S. cerevisiae deletion strains, locus YMR219W, strain ESC1, active compounds read low 1 | [15] 1.01 | [16] 0.987 | S. cerevisiae deletion strains, locus YNL298W, strain CLA4 (second series), active compounds read low 0.971 | [17] 0.992 | S. cerevisiae deletion strains, locus YNR030W, strain Alg12, active compounds read low 1.01 | [18] 0.938 | [19] 1 | [20] 0.983 | S. cerevisiae deletion strains, locus YPR135W, strain CTF4, active compounds read low 0.754
